PubChem BioAssay AID1851 (National Center for Advancing Translational Sciences (NCATS), 2009)
Out of some 16,000 compounds screened, about 4,000 (25%) were called active. Inconclusive results (about 26%) are left out. These entries were drawn from the full list. Unmarked numbers belong to inactive results. Calls follow the shape of the dose curve; as a rule, active = well fitted curve in the direction sought with a large enough effect; inconclusive = small, poorly fitted or top-dose-only effect, or effect the other way; inactive = no such curve, though single readings can be large or run the other way. Peptide text beside a SMILES is read from it. * marks the point of attachment. Cbz = O=C(OCc1ccccc1)*

target: Cytochrome P450 2C9 (Homo sapiens) (UniProt P11712); test: Cytochrome panel assay with activity outcomes; conditions: recombinant CYP, pro-luciferin dealkylation, luminescence, p450-cyp2c9; series mostly up to 57.1 µM
Sequence (P11712 whole entry, looked up): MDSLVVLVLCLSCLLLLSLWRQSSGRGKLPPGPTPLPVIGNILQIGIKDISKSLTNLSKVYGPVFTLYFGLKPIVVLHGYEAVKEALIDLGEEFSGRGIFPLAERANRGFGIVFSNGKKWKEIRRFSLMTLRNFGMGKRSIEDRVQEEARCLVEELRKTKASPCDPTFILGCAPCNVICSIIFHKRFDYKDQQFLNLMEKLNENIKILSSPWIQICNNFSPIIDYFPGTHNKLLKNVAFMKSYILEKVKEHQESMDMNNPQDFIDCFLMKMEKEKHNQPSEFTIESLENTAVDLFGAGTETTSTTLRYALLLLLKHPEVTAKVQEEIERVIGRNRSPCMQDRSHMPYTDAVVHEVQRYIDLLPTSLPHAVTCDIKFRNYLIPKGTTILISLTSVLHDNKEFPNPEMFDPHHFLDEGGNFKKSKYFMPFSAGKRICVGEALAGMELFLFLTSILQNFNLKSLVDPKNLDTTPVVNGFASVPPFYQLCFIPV
% is scaled to controls: 0 for no effect and ±100 for the full control effect.

SMILES	activity, negative = inhibition	AC50
COc1cccc(Cn2c(=O)c(-c3cccc(C#N)c3)nc3cnc(Nc4ccccc4)nc32)c1	–	inactive
CCCCN(C)CCCNC(=O)c1ccc(N2CCCC2=O)cc1	–	inactive
CC(C)(C)N(NC(=O)c1ccccc1)C(=O)c1cccc(C(=O)N(NC(=O)c2ccccc2)C(C)(C)C)c1	–	15.8 µM (active)
Clc1ccc(/C=N/Nc2nnc(-c3ncc[nH]3)c3ccccc23)cc1	–	5.01 µM (active)
COc1ccc(NC(=O)N2CCCC3(CCN(S(=O)(=O)c4ccccc4)CC3)C2)cc1	–	20 µM (active)
CCCCCN1CC(O)=C(c2nc(-c3ccc(Cl)cc3)cs2)C1=N	–	0.631 µM (active)
Fc1ccc(-c2cn3cc(C(F)(F)F)cc(Cl)c3n2)cc1	–	4.47 µM (active)
CN(C)CCO[C@@H](c1ccc(Cl)cc1)c1ccccn1	–	inactive
C/C(=N\OC(=O)c1ccccc1F)c1nccs1	–	inactive
O=C(O)c1ccccc1NCn1c(=S)sc2ccccc21	-5.72% [at 11.4 µM]	–
Cc1ccc(-c2ccc(/C=N/N3C(=O)C4C5C=CC(C6CC56)C4C3=O)o2)c([N+](=O)[O-])c1 (centres undefined)	–	5.01 µM (active)
O=C(c1csnn1)N1CCC2(CC1)CN(c1ccccn1)C2	–	inactive
CC[C@@H]1OC(=O)[C@H](C)[C@H](O[C@@H]2C[C@](C)(OC)[C@H](O)[C@H](C)O2)[C@H](C)[C@H](O[C@@H]2O[C@@H](C)C[C@@H](N(C)C)[C@@H]2O)[C@](C)(O)C[C@H](C)C(=NOCOCCOC)[C@H](C)[C@H](O)[C@]1(C)O	–	inactive
CN1CCC2(CC1)CCN(C(=O)c1cc(C(F)(F)F)cc(C(F)(F)F)c1)CC2	–	inactive
O=C(CN1C(=O)c2ccccc2C1=O)NC1(C(=O)O)CCCC1	4.07% [at 11.4 µM]	–
NCc1ccccc1CC(=O)N[C@@H]1C(=O)N2C(C(=O)O)=C(CSc3nnnn3CC(=O)O)CS[C@@H]12	–	inactive
CC(C)N1CCN(c2ccncc2S(=O)(=O)N2CCCCC2)CC1	-8.32% [at 11.4 µM]	–
O=[N+]([O-])c1cccc2cn[nH]c12	–	inactive
COc1ccc(CN(CCN(C)C)c2ccccn2)cc1	–	inactive
Cn1cccc1C(=O)N1CCC2(CC1)CN(C(=O)Nc1ccccc1)C2	–	inactive
Cc1sc(NC(=O)C2CCCCC2)c(C#N)c1-c1ccccc1	–	15.8 µM (active)
O=C(Nc1ccc2c(c1)OCCO2)c1cccc2nc3ccccc3nc12	–	12.6 µM (active)
c1ccc(-c2nc(-c3cccs3)[nH]c2-c2ccccc2)cc1	–	6.31 µM (active)
COc1cc(/C=N\NC(=O)C2C(=O)NCC2c2ccccc2)cc(OC)c1O (centres undefined)	–	inactive

SMILES	activity, negative = inhibition	AC50
COC(=O)C(CC(C)C)NC(=O)C(N)Cc1ccccc1 (stereo not drawn) (H-Phe-Leu-OMe; configuration not given here)	–	inactive
CCC/C=C(\CCC)C(NC(=O)c1cccs1)c1ccc(C(=O)OC)cc1 (centres undefined)	–	2 µM (active)
CN(C)CC[C@@H](c1ccccc1)c1ccccn1	–	inactive
O=c1oc2ccccc2cc1-c1csc(NN=C2CCCCC2)n1	–	3.55 µM (active)
Cc1cccc(OCC(=O)N2CCC(N3CCCCCC3)CC2)c1	–	inactive
N#CCCn1c(=O)c(-c2ccc(F)cc2)nc2cnc(N3CCOCC3)nc21	–	inactive
CCOC(=O)c1ccc(OC(=O)CCCCCN=C(N)N)cc1	–	inactive
NC1=NC2(CCCCC2)N=C(Nc2ccc(F)cc2F)N1	–	inactive
FC(F)(F)c1cc(CN2CCC3(CCNCC3)CC2)cc(C(F)(F)F)c1	–	inactive
CC1(C)SC(=S)N(Cc2ccc3c(c2)OCO3)C1N(O)C(=O)NC1CCCCC1 (centres undefined)	–	3.55 µM (active)
CN(C)CC/C=C1\c2ccccc2CSc2ccccc21	–	inactive
CCOc1ccc(NC(=O)C(=O)NCC2CCCN2CC)cc1 (centres undefined)	–	inactive
Cc1ccc(-c2c(C)sc(NC(=O)C3C4CCC(O4)C3C(=O)O)c2C(=O)OC(C)C)cc1 (centres undefined)	–	inactive
O=C(Cc1ccccc1)NC(NC(=S)Nc1cc(Cl)ccc1Cl)C(Cl)(Cl)Cl (centres undefined)	–	0.562 µM (active)
CCc1cccc2c3c([nH]c12)[C@@](CC)(CC(=O)O)OCC3	–	inactive
NCCc1ccn[nH]1	9.32% [at 25.6 µM]	–
COc1ccc(CNC(=O)c2csc(Cc3ccc(Cl)cc3)n2)cc1	–	3.98 µM (active)
Cn1cc(C(=O)N/N=C/C(Br)=C\c2ccccc2)ccc1=O	–	inactive
COC(=O)C(C)(C(=O)OC)c1ccc([N+](=O)[O-])cn1	–	inactive
O=C(Nc1nnc(C2CC2)s1)c1ccncc1	–	8.91 µM (active)
COCCn1c(=O)c(-c2cn(C)c3ccccc23)nc2cnc(OCc3ccccc3)nc21	–	inactive
COc1ccc(S(=O)(=O)N2CCCCCC2)cc1N(C)S(=O)(=O)c1ccc(Cl)cc1	–	4.47 µM (active)
Cc1cccc(CNc2ncnc3ccc(-c4cccnc4)cc23)c1	-11.3% [at 2.29 µM]	–
COc1cccc(OC)c1OCCNC[C@@H]1COc2ccccc2O1	–	inactive

SMILES	activity, negative = inhibition	AC50
COc1ccc(CNc2nc(-c3cccc(NS(C)(=O)=O)c3)nc3ccccc23)c(OC)c1	–	0.158 µM (active)
COC(=O)c1[nH]c2ccc(Br)cc2c1NC(=O)CN1CCCc2ccccc21	–	0.891 µM (active)
COc1ccc(-c2nc3cnc(OC)nc3n(-c3ccc(OC)cc3)c2=O)cc1	–	inactive
CCN(CC)[C@@H](C)CN1c2ccccc2Sc2ccccc21	-14.4% [at 25.6 µM]	–
CC1CC2=C(NC(=S)NC2c2ccc(F)cc2)/C(=C/c2ccc(F)cc2)C1 (centres undefined)	–	8.91 µM (active)
CS(=O)(=O)Nc1cccc(-c2nc(Nc3ccccc3)c3ccccc3n2)c1	-28.2% [at 2.29 µM]	–
COC(=O)[C@@]1(Cc2ccc(F)cc2)[C@H]2c3cc(C(=O)N4CCCC4)n(Cc4ccccc4)c3C[C@H]2CN1C(=O)c1ccccc1	–	3.98 µM (active)
Cc1ccc(NC(=O)NNC(=O)Cn2nc(-c3ccccc3)c(-c3ccccc3)c(C#N)c2=O)cc1	–	3.16 µM (active)
COc1ccc(C(=O)N/N=C2/SCC(=O)N2Cc2ccc3c(c2)OCO3)cc1OC	–	14.1 µM (active)
C[C@@H]1C[C@H](OC(=O)[C@@H](O)c2ccccc2)CC(C)(C)N1C	14.4% [at 25.6 µM]	–
CCCCOc1ccc(CC(=O)NO)cc1	-15.6% [at 25.6 µM]	–
Oc1cc2c(c(Cl)c1O)CCNC[C@H]2c1ccccc1	–	inactive
O=C(N[C@@H](c1ccccc1)[C@@H]1C[C@H]1C(=O)O)OCc1ccccc1	–	inactive
COc1cccc(Nc2ncc3nc(-c4ccccc4)c(=O)n(C)c3n2)c1	–	inactive
COCCn1c(=O)c(-c2cccs2)nc2cnc(N3CCN(C)CC3)nc21	–	inactive
CN(C)c1ncc2nc(-c3ccccc3)c(=O)n(CCc3ccccc3)c2n1	–	0.631 µM (active)
COC(=O)c1sccc1NC(=O)c1cc(-c2ccc(C)cc2C)nc2ccccc12	–	2.24 µM (active)
CCN(CC)S(=O)(=O)c1ccc(C(=O)Nc2ncn(Cc3ccccc3)n2)cc1	–	11.2 µM (active)
O=C(O)CNc1ccc(C(=O)O)cc1	3.72% [at 11.4 µM]	–
COC(=O)N1CCC2(CCCN(C(=O)Nc3cccc(F)c3)C2)CC1	–	inactive
CC(C)C(=O)N/N=C/c1ccc(OCc2ccccc2)cc1	–	inactive
COC(=O)CSc1ncc(OC)c(OC)n1	–	inactive
COC(=O)CCC(NC(=O)OCc1ccccc1)C(=O)NC(CC(C)C)C(=O)OC (centres undefined) (Cbz-Glu(OMe)-Leu-OMe; configuration not given here)	–	0.355 µM (active)
Cn1c(=O)n(C)c2cc(/C=N/n3cnnc3)ccc21	–	2.24 µM (active)

SMILES	activity, negative = inhibition	AC50
Cc1ccc2nc(NC(=O)CSc3nc4c(c(=O)n3C)SC(C)C4)sc2c1 (centres undefined)	–	1.78 µM (active)
Cn1nc(C(F)(F)F)c(/C=N/OC(=O)c2ccccc2Cl)c1SCc1ccc(Cl)cc1	–	3.98 µM (active)
O=C(C1CCC(=O)N1Cc1ccccc1Cl)N1CCN(c2cccc(Cl)c2)CC1 (centres undefined)	–	15.8 µM (active)
CC(=O)OCC1=C(C(=O)O)N2C(=O)[C@@H](NC(=O)CSc3ccncc3)[C@@H]2SC1	–	inactive
O=C(c1ccc2nc3ccc(Cl)cc3c(=O)n2c1)N1CCOCC1	–	inactive
CCOc1ccccc1Nc1nc(-c2sc(NC(=O)c3ccccc3)nc2C)cs1	–	2.51 µM (active)
COC(=O)CSc1nnc(-c2ccccc2OC)n1-c1ccc(C)cc1	–	inactive
O=C(O)[C@H]1CCCNC1	–	inactive
COc1ccc(C(=O)N2CCC[C@@]3(CCN(C(=O)NC(C)C)C3)C2)cc1	–	inactive
C[C@@]1(C(NC(=O)c2ccc(-c3ccccc3)cc2)c2ccc(Cl)cc2)C[C@H]1C1CCCCC1 (some centres undefined)	–	inactive
CCOC(=O)c1c(NC(=O)CSc2nnc(C)s2)sc2c1CCCCC2	–	11.2 µM (active)
CCC(C)C1NC(=S)N(C2CCCCC2)C1=O (centres undefined)	–	3.55 µM (active)
O=C(N/N=C/c1cccc(OCc2ccccc2)c1)c1cccs1	–	2.51 µM (active)
C#CCCCO/N=C1/C[C@@H](O)[C@@H](O)[C@@H]2[C@@H]3C(=O)N(CC)C(=O)[C@H]3CC[C@@H]12	0.179% [at 11.4 µM]	–
Cc1noc(C)c1-c1ccc2ncnc(N(C)C)c2c1	10.9% [at 2.29 µM]	–
C=C(CC1([C@@H](NP(=O)(c2ccccc2)c2ccccc2)[C@H]2C[C@@H]2CCCC)CC1)c1ccccc1	–	10 µM (active)
Cn1c(=O)c(C(=O)CN2CCOCC2)c(N)n(Cc2ccccc2)c1=O	–	inactive
O=C(O)CSc1nc2ccccc2[nH]1	-8.67% [at 11.4 µM]	–
Nc1cc(N)nc(SCC(=O)c2ccccc2)n1	–	inactive
Cc1ccc(/C=N\NC(=O)c2cc(OCC(F)(F)F)ccc2OCC(F)(F)F)cc1	–	inactive
COC(=O)CN(c1ccc(OC)cc1)S(=O)(=O)c1c(C)noc1C	–	11.2 µM (active)
CCc1nc(SCC(=O)NCCc2ccccc2)c2oc3ccccc3c2n1	–	1.12 µM (active)
